Laboratory results as given in PubChem BioAssay (NCATS).
Results filed as inconclusive are left out. The source made the active and inactive calls. Calls follow the shape of the dose curve; as a rule, active = well fitted activation curve with a large enough effect; inconclusive = small, poorly fitted or top-dose-only effect; inactive = no such curve, though single readings can be large or run the other way.

molecular target: Rap guanine nucleotide exchange factor 3 (Homo sapiens) (UniProt O95398); assay: Confirmatory qHTS for agonist of cAMP-regulated guanine nucleotide exchange factor 3 (EPAC1) (AID 1645881); settings: EPAC1 Rap1B BODIPY-GDP exchange fluorescence; series mostly up to 154 µM;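 also: EPAC1 catalysed release of BODIPY-GDP from Rap1B seen as fluorescence loss; nearly all actives have a fitted effect of over 75% in size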
Sequence (O95398 whole entry, looked up): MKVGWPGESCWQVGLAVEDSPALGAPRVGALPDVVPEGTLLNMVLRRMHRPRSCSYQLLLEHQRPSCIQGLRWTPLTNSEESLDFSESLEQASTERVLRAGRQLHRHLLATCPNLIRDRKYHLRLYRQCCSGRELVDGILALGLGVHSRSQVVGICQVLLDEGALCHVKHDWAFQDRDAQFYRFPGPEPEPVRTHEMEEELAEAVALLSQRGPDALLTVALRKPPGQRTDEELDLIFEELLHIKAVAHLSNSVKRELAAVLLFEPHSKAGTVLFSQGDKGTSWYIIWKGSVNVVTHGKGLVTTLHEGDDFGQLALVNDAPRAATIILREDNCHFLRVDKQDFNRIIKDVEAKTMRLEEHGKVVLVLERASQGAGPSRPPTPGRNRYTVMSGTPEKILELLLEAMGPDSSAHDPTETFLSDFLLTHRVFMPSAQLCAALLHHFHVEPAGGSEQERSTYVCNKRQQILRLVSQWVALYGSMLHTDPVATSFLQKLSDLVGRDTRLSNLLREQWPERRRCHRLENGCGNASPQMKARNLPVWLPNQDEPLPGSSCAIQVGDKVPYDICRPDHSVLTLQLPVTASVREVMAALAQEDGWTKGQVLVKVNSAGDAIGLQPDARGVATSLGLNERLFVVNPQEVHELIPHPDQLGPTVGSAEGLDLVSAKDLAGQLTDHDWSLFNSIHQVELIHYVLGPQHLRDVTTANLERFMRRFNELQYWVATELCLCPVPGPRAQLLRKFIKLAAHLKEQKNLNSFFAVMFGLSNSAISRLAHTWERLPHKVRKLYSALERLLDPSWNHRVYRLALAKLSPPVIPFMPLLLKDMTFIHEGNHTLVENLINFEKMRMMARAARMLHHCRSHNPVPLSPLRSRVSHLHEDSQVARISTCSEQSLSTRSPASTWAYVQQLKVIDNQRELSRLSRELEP

Potency, inactive:
Cc1ccc(C(=O)Nc2cccc(-c3ccc(N4CCOCC4)nn3)c2)cc1C
COc1ccc2ccc(C(C)(C(C)=O)C(=O)OC(C)C)cc2c1 (configuration not stated)
N=C1/C(=C\c2ccc(-c3cccc(Cl)c3)o2)C(=O)N=C2SC=C(c3ccccc3)N12
CC(=O)C(=Cc1ccc(Cl)cc1)C(=O)c1ccccc1
OC(c1ccc(F)c(F)c1)c1nc(-c2csc3ccccc23)cs1 (configuration not stated)
COc1ccccc1C(C(=O)c1ccccc1)c1ccc(O)cc1 (configuration not stated)
CCOc1cc(CNCCSc2nnnn2C)ccc1OCc1ccc(Cl)cc1Cl
CCc1nc(Oc2cccc(F)c2)c2oc3ccccc3c2n1
COc1ccc(OCc2nc3ccccc3n2C(C)c2ccccc2)cc1 (configuration not stated)
CC(C)N(Cc1ccccc1)C(=O)c1nc(-c2ccc(Cl)cc2)n2c1CCCCC2
O=C1/C(=C/c2cccs2)COc2ccccc21
Cc1ccc(Cl)cc1N1CCN(C(=O)c2ccc(C)c(-n3c(C)nc4cccnc43)c2)CC1
CN1CCN(c2cc(N3CCN(C(=O)c4ccco4)CC3)c3c4c(onc24)-c2ccccc2C3=O)CC1
O=C1NC(=O)C(=Cc2ccccc2[N+](=O)[O-])S1
CCCN1CCN(c2ncnc3sc(C(=O)Nc4ccc(OC(F)(F)F)cc4)c(C)c23)CC1
CCOC(=O)C1=C(C)NC(C)=C(C(=O)OCC)C1c1cccc([N+](=O)[O-])c1
OCCCNc1ncnc2oc(-c3ccccc3)c(-c3ccccc3)c12
